Results taken from the supplement of paper PMC10849652.
The full data set covers some 7,900 targets. This sample favours those with a hit. About 0.6% of all pairs of compound and target were hits.

How the values were obtained:
Test in all cases: log2 fold change, soluble protein after heating vs DMSO (PISA); higher = thermal stabilisation; K562 cells, 10 uM, 30 min; active = over 0.2 and 3.5 SD of the protein, either way, in both replicates (recomputed)
[1] = compound: CC[C@@H]1C(=O)N(C)c2cnc(Nc3ccc(C(=O)NC4CCN(C)CC4)cc3OC)nc2N1C1CCCC1
Summary of the method: (§1)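 For each measurement, 10 μM compound was applied for 30 min to K562 cells at 2×10^6 cells/mL. Aliquots were heated for 3 min across 48°C-58°C, pooled, and extracted in PBS with 0.5% NP-40 at 4°C; the supernatant after 21,000xg for 90 min was soluble protein. This was quantified by TMTpro 16plex LC-MS/MS with channel sums equalised, and thermal stability was reported relative to control samples from duplicates, on a log2 fold-change scale.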

volasertib = compound: CC[C@@H]1C(=O)N(C)c2cnc(Nc3ccc(C(=O)N[C@H]4CC[C@H](N5CCN(CC6CC6)CC5)CC4)cc3OC)nc2N1C(C)C [volasertib]
Summary of the method: as §1

[2] = compound: CC[C@H](C)N1C=C(C2=C(C=C(C=C21)C3=CN=C(C=C3)N4CCNCC4)C(=O)NCC5=C(C=C(NC5=O)C)C)C
Summary of the method: as §1

epoxomicin = compound: CC[C@H](C)[C@@H](C(=O)N[C@@H]([C@@H](C)O)C(=O)N[C@@H](CC(C)C)C(=O)[C@]1(CO1)C)NC(=O)[C@H]([C@@H](C)CC)N(C)C(=O)C [epoxomicin]
Summary of the method: as §1

[3] = compound: CCn1c(C(=O)N(C2CC2)C2CC2)cc2c3c(ncn3C)c(Nc3cc(C)n(C)n3)nc21
Summary of the method: as §1

[4] = compound: CCn1cc(-c2ccnc3[nH]c(-c4cccc(CN(C)C)c4)cc23)c(-c2ccc(NC(=O)N(C)C)cc2)n1
Summary of the method: as §1

[5] = compound: CN(C)CC(=O)Nc1ccc2[nH]c(=O)c3ccccc3c2c1
Summary of the method: as §1

rosiglitazone = compound: CN(CCOC1=CC=C(C=C1)C[C@H]2C(=O)NC(=O)S2)C3=CC=CC=N3 (racemic) [rosiglitazone]
Summary of the method: as §1

[6] = compound: CN1C2=C(C3=C1C(=O)N(N=C3)CC4=CC(=CC=C4)N)SC(=C2)S(=O)C
Summary of the method: as §1

[7] = compound: CN1CCC(CNc2ccc3ncc(-c4cccc(OC(F)(F)F)c4)n3n2)CC1
Summary of the method: as §1

saracatinib = compound: CN1CCN(CCOc2cc(OC3CCOCC3)c3c(Nc4c(Cl)ccc5c4OCO5)ncnc3c2)CC1 [saracatinib]
Summary of the method: as §1

Tubastatin A = compound: CN1CCc2c(c3ccccc3n2Cc2ccc(C(=O)NO)cc2)C1 [Tubastatin A]
Summary of the method: as §1

[8] = compound: CNC(=O)C1=CC=CC=C1NC2=NC(=NC=C2Cl)NC3=C(C=C(C=C3)N4CCOCC4)OC
Summary of the method: as §1

defactinib = compound: CNC(=O)c1ccc(Nc2ncc(C(F)(F)F)c(NCc3nccnc3N(C)S(C)(=O)=O)n2)cc1 [defactinib]
Summary of the method: as §1

rucaparib = compound: CNCc1ccc(-c2[nH]c3cc(F)cc4c3c2CCNC4=O)cc1 [rucaparib]
Summary of the method: as §1

[9] = compound: CNc1nc(-c2ccc3c(N)n[nH]c3c2)cc(N2C[C@@H](C(=O)NC3CCCCC3)CC[C@H]2C)n1
Summary of the method: as §1

encorafenib = compound: COC(=O)N[C@@H](C)CNc1nccc(-c2cn(C(C)C)nc2-c2cc(Cl)cc(NS(C)(=O)=O)c2F)n1 [encorafenib]
Summary of the method: as §1

[10] = compound: COC(=O)[C@H](CCSC)NC(=O)C1=C(C=C(C=C1)NC[C@H](CS)N)C2=CC=CC=C2
Summary of the method: as §1

sotrastaurin = compound: CN1CCN(c2nc(C3=C(c4c[nH]c5ccccc45)C(=O)NC3=O)c3ccccc3n2)CC1 [sotrastaurin]
Summary of the method: as §1

alvocidib = compound: CN1CC[C@H](c2c(O)cc(O)c3c(=O)cc(-c4ccccc4Cl)oc23)[C@H](O)C1 [alvocidib]
Summary of the method: as §1

Measured: log2 fold change

MAPK12 (UniProt P53778)
Chain of UniProt P53778 (P53778 whole entry, looked up): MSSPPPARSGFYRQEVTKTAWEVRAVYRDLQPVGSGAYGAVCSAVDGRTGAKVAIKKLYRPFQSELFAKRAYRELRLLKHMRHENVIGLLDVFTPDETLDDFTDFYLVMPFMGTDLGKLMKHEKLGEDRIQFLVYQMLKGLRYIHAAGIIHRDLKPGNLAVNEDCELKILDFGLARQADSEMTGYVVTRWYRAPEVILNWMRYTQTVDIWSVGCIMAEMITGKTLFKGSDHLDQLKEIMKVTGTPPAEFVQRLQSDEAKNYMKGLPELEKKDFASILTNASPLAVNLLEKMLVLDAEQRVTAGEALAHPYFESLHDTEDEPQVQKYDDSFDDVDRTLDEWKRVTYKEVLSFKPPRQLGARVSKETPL
inactive: [1] -0.097 | volasertib 0.036 | [2] -0.128 | epoxomicin 0.089 | [3] 0.182 | [4] -0.051 | [5] 0.009 | rosiglitazone -0.176 | [6] -0.097 | [7] -0.077 | saracatinib 0.119 | Tubastatin A -0.037 | [8] 0.112 | defactinib -0.06 | rucaparib 0.101 | [9] -0.074 | encorafenib 0.017 | [10] 0.059

MCCC2 (UniProt Q9HCC0)
Chain of UniProt Q9HCC0 (Q9HCC0 whole entry, looked up): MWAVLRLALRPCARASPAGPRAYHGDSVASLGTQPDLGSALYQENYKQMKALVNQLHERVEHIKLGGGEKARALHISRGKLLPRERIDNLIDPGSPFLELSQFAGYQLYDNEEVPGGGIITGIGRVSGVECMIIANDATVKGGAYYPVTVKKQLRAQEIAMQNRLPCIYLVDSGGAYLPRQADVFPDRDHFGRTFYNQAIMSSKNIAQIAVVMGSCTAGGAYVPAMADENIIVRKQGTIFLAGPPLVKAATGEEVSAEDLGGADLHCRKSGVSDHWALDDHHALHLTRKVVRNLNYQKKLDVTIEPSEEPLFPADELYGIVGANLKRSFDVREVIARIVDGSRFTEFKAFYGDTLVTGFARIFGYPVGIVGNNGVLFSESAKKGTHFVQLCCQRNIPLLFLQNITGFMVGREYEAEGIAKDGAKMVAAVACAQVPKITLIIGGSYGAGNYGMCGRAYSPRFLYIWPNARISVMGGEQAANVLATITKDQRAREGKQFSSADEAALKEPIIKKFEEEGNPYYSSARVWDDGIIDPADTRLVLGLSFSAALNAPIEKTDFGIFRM
inactive: [1] 0.003 | volasertib 0.038 | [2] -0.032 | epoxomicin -0.018 | [3] -0.007 | [4] -0.013 | [5] 0.003 | rosiglitazone 0.012 | [6] -0.031 | [7] 0.027 | saracatinib 0.033 | sotrastaurin 0.018 | alvocidib 0 | Tubastatin A 0.004 | defactinib 0.008 | rucaparib 0.012 | [9] -0.05 | encorafenib -0.033 | [10] -0.003
active: [8] -0.274

MAP4K4 isoform 3 (UniProt O95819)
Chain of UniProt O95819 (O95819 whole entry, looked up): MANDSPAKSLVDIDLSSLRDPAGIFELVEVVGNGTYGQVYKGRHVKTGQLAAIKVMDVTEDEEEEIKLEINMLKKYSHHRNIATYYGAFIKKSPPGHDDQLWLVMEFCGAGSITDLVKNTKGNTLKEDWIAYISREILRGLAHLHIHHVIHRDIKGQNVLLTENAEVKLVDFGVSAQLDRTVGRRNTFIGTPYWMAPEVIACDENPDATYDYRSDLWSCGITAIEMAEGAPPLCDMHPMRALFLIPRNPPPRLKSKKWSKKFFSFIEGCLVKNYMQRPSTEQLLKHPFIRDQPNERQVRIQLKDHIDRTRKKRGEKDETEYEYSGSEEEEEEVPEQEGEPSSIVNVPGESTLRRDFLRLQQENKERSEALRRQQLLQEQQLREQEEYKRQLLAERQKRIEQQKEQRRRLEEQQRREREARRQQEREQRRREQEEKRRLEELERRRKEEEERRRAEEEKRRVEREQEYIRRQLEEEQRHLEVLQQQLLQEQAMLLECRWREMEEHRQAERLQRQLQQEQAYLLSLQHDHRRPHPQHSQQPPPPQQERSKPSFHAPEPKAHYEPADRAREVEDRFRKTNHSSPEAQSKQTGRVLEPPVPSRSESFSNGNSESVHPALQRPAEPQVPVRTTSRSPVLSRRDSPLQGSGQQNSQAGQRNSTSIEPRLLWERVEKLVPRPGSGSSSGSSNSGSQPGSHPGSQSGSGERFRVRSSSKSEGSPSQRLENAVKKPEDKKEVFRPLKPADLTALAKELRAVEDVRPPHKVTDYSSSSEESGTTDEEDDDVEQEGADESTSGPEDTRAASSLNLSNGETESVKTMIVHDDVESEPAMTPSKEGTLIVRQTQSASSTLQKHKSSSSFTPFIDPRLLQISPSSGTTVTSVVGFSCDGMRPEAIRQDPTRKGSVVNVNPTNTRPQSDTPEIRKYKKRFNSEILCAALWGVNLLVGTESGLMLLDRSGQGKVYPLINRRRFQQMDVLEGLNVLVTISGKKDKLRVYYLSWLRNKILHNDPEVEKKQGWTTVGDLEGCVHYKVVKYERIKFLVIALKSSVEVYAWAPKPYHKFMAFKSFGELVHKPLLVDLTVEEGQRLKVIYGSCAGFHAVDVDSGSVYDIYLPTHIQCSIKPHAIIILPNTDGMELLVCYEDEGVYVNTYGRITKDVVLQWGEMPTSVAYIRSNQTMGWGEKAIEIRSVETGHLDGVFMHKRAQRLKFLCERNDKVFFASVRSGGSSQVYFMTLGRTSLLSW
inactive: [1] -0.082 | [2] 0.011 | epoxomicin 0.047 | [3] 0.017 | [4] -0.184 | [5] 0.012 | rosiglitazone 0.058 | [6] 0.001 | saracatinib -0.054 | Tubastatin A -0.002 | [8] -0.051 | defactinib -0.067 | rucaparib -0.004 | [9] -0.037 | encorafenib 0.026 | [10] 0.018
active: volasertib -0.316 | [7] -0.299

MIF (UniProt P14174)
Chain of UniProt P14174 (P14174 whole entry, looked up): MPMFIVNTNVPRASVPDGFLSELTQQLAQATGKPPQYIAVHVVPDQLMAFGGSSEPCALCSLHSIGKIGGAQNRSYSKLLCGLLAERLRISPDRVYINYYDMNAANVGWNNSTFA
active: epoxomicin 0.454
inactive: [1] 0.025 | volasertib 0.021 | [2] -0.096 | [3] 0.015 | [4] 0.081 | [5] 0.025 | rosiglitazone -0.012 | [6] -0.038 | [7] 0.211 | saracatinib -0.029 | sotrastaurin -0.005 | alvocidib -0.001 | Tubastatin A -0.065 | [8] 0.82 | defactinib -0.019 | rucaparib 0.026 | [9] -0.105 | encorafenib -0.058 | [10] 0.06

MCU (UniProt Q8NE86)
Chain of UniProt Q8NE86 (Q8NE86 whole entry, looked up): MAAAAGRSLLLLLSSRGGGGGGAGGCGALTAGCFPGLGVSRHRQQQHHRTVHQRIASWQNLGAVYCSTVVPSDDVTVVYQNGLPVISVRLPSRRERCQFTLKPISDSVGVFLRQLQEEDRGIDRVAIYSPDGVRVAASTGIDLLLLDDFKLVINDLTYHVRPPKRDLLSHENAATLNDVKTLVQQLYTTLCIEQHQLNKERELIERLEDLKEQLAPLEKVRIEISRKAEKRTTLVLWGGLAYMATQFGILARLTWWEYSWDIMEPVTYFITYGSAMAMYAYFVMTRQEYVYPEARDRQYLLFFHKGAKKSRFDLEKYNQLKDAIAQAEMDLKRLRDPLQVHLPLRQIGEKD
inactive: [1] -0.147 | [2] 0.014 | epoxomicin 0.075 | [3] -0.082 | [4] -0.048 | [5] 0.011 | rosiglitazone 0.034 | [6] -0.045 | saracatinib 0.039 | sotrastaurin -0.028 | alvocidib -0.08 | Tubastatin A 0.036 | [8] 0.013 | defactinib -0.043 | rucaparib -0.032 | [9] -0.014 | encorafenib -0.017 | [10] -0.032
active: volasertib -0.249 | [7] -0.23

KPNA6 (UniProt O60684)
active: volasertib -0.699
inactive: [1] -0.225 | [2] 0.04 | epoxomicin 0.021 | [3] -0.098 | [4] 0.043 | [5] 0.063 | rosiglitazone 0.062 | [6] 0.227 | [7] -0.184 | saracatinib -0.004 | sotrastaurin -0.117 | alvocidib -0.073 | Tubastatin A 0.008 | [8] 0.082 | defactinib -0.06 | rucaparib 0.092 | [9] -0.042 | encorafenib 0.12 | [10] -0.099

MGRN1 isoform 2 (UniProt O60291)
Chain of UniProt O60291 (O60291 whole entry, looked up): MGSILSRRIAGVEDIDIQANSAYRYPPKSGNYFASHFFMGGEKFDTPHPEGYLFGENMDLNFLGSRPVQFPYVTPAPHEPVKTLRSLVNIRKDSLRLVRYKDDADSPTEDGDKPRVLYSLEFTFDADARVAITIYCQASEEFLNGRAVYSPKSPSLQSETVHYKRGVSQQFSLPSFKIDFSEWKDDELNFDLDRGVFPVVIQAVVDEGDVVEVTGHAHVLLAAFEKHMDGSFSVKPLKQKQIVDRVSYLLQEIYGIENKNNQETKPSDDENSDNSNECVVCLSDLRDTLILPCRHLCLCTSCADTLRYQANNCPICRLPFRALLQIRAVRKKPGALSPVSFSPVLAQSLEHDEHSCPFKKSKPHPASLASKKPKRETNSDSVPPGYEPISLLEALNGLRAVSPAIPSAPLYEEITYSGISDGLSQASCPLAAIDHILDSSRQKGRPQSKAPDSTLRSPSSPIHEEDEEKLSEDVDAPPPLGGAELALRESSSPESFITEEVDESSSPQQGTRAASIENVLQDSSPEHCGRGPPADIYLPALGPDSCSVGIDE
inactive: volasertib -0.115 | [3] 0.071 | [4] -0.072 | rosiglitazone 0.014 | [7] -0.07 | alvocidib 0.036 | Tubastatin A 0.197 | [8] -0.054

IPP (UniProt Q9Y573)
Chain of UniProt Q9Y573 (Q9Y573 whole entry, looked up): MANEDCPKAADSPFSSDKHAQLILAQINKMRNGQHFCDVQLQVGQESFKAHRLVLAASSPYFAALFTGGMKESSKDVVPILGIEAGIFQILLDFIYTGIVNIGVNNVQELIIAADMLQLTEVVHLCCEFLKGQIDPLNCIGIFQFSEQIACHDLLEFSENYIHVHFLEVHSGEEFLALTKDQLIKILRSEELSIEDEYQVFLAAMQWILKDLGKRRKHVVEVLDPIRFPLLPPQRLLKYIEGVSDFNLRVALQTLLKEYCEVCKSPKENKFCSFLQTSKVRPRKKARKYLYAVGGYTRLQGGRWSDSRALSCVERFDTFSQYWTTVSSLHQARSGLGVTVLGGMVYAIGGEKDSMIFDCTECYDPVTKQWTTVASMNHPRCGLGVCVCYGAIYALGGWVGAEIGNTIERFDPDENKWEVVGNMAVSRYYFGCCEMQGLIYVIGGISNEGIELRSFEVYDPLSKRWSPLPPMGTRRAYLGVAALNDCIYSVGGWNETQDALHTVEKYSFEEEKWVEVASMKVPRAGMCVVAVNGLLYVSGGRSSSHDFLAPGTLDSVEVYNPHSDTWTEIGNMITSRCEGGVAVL
inactive: rosiglitazone -0.24

IKZF1 (UniProt R9R4D9)
inactive: volasertib 0.085 | [4] -0.247 | [6] 0.229 | [7] 0.05 | saracatinib 0.019 | alvocidib 0.155 | Tubastatin A -0.158 | [9] -0.038
